Reference: PubChem BioAssay AID1159580 (chemical genetic matrix, 2015)
Values joined by “and” are separate entries in the source; they are usually repeats but may differ in a detail not shown here. Equal entries are not always repeated. Hit rate of the full screen: of about 5,500 compounds, about 2,000 (36%) were called active. Another 18% or so got no clear call; they are omitted. Rule as the data show it: active = normalized growth mostly below about 0.91 (no sharp cut-off); inconclusive = no clear call, values can overlap the other calls; inactive = mostly above about 0.92. The list shows a part of the results.

Assay: chemical genetic growth profiling, strain panel (AID 1159580);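 also: tested at 20 µM; growth read once vehicle control cultures reached saturation at 30 °C; 1 = growth at the plate median or of vehicle wells; lower values mean less growth of the strain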
Conditions: S. cerevisiae deletion strains, growth OD

Measured: normalized growth

CC(C)c1c(O)c(-c2cc3c(c(C(C)C)c2O)CCC2C(C)(C)CCC[C@]32C)cc2c1CCC1C(C)(C)CCC[C@]21C (stereo partly specified)
inactive: locus YAL013W, strain DEP1, active compounds read low 1.01 | locus YAL021C, strain ccr4, active compounds read low 0.987 | locus YAL026C, strain drs2, active compounds read low 0.988 | locus YAL030W, strain snc1, active compounds read low 0.996 | locus YBL061C, strain skt5, active compounds read low 0.991 | locus YBR009C, strain hhf1, active compounds read low 1.02 | locus YBR021W, strain FUR4, active compounds read low 1.03 | locus YBR023C, strain chs3, active compounds read low 0.992 | locus YBR171W, strain sec66, active compounds read low 0.976 | locus YBR229C, strain ROT2, active compounds read low 1.02 | locus YBR231C, strain swc5, active compounds read low 0.99 | locus YBR279W, strain paf1, active compounds read low 0.99 | locus YCL011C, strain gbp2, active compounds read low 0.983 | locus YCL016C, strain dcc1, active compounds read low 0.976 | locus YCL029C, strain bik1, active compounds read low 1.02 | locus YCL061C, strain MRC1, active compounds read low 0.982 | locus YCL069W, strain vba3, active compounds read low 0.998 | locus YCR088W, strain abp1, active compounds read low 1 | locus YDL005C, strain med2, active compounds read low 0.964 | locus YDL035C, strain GPR1, active compounds read low 1.02 | locus YDL040C, strain nat1, active compounds read low 0.991 | locus YDL074C, strain BRE1, active compounds read low 1.02 | locus YDL101C, strain DUN1, active compounds read low 1.01 | locus YDL134C, strain PPH21, active compounds read low 1.01 | locus YDL185W, strain tfp1, active compounds read low 1.04 | locus YDL192W, strain arf1, active compounds read low 1.03 | locus YDR001C, strain nth1, active compounds read low 0.984 | locus YDR069C, strain doa4, active compounds read low 0.982 | locus YDR101C, strain arx1, active compounds read low 1.01 | locus YDR137W, strain rgp1, active compounds read low 0.982 | locus YDR150W, strain NUM1, active compounds read low 1.02 | locus YDR159W, strain sac3, active compounds read low 0.986 | locus YDR162C, strain NBP2, active compounds read low 1.02 | locus YDR195W, strain ref2 0.938 | locus YDR297W, strain sur2, active compounds read low 0.985 | locus YDR318W, strain mcm21, active compounds read low 1.02 | locus YDR334W, strain swr1, active compounds read low 0.972 | locus YDR335W, strain msn5, active compounds read low 0.986 | locus YDR388W, active compounds read low 1.01 | locus YDR392W, strain spt3, active compounds read low 0.982 | locus YDR502C, strain sam2, active compounds read low 1.01 | locus YEL003W, strain gim4, active compounds read low 0.995 | locus YEL037C, strain rad23, active compounds read low 0.99 | locus YEL061C, strain CIN8 (second series), active compounds read low 0.993 | locus YEL061C, strain CIN8, active compounds read low 1.01 | locus YER015W, strain faa2, active compounds read low 0.985 | locus YER016W, strain bim1, active compounds read low 0.972 | locus YER110C, active compounds read low 1.02 | locus YER111C, strain swi4, active compounds read low 0.992 | locus YER155C, strain BEM2 (second series), active compounds read low 0.992 | locus YER155C, strain BEM2, active compounds read low 1.01 | locus YER167W, strain BCK2, active compounds read low 1.03 | locus YFR010W, strain ubp6, active compounds read low 1.01 | locus YGL078C, strain dbp3, active compounds read low 1.01 | locus YGL086W, strain mad1, active compounds read low 1.02 | locus YGL167C, strain pmr1, active compounds read low 0.993 | locus YGL173C, strain kem1, active compounds read low 0.972 | locus YGL227W, strain vid30, active compounds read low 0.982 | locus YGL240W, strain doc1, active compounds read low 0.988 | locus YGL248W, strain PDE1, active compounds read low 1.02 | locus YGL253W, strain hxk2, active compounds read low 0.985 | locus YGR078C, strain PAC10, active compounds read low 1.01 | locus YGR135W, strain pre9, active compounds read low 1.01 | locus YGR229C, strain SMI1, active compounds read low 1.01 | locus YGR252W, strain gcn5, active compounds read low 1.06 | locus YHR013C, strain ard1, active compounds read low 0.947 | locus YHR027C, strain rpn1, active compounds read low 0.985 | locus YHR030C, strain SLT2, active compounds read low 1.01 and 0.972 | locus YHR079C, strain IRE1 (second series), active compounds read low 1.01 | locus YHR079C, strain IRE1, active compounds read low 0.965 | locus YHR094C, strain hxt1, active compounds read low 1.02 | locus YHR129C, strain ARP1, active compounds read low 1 | locus YHR142W, strain chs7, active compounds read low 0.986 | locus YHR200W, strain rpn10, active compounds read low 1.02 | locus YIL066C, strain RNR3, active compounds read low 1.02 | locus YIL073C, strain SPO22, active compounds read low 1.08 | locus YIL125W, strain kgd1, active compounds read low 1.02 | locus YIR030C, strain dcg1, active compounds read low 1.01 | locus YJL092W, strain hpr5, active compounds read low 0.979 | locus YJL095W, strain BCK1 (second series), active compounds read low 0.997 | locus YJL095W, strain BCK1, active compounds read low 1.01 and 1 | locus YJL115W, strain asf1, active compounds read low 0.956 | locus YJL129C, strain trk1, active compounds read low 0.988 | locus YJL134W, strain LCB3, active compounds read low 1.01 | locus YJL154C, strain vps35, active compounds read low 0.985 | locus YJL164C, strain tpk1, active compounds read low 0.994 | locus YJL166W, strain qcr8, active compounds read low 0.997 | locus YJL168C, strain set2, active compounds read low 1.02 | locus YJL187C, strain SWE1 (second series), active compounds read low 1.01 | locus YJR043C, strain POL32, active compounds read low 1.03 | locus YJR066W, strain TOR1, active compounds read low 0.945
